# From PubChem BioAssay (Tox21)
# Where “and” joins values, the source holds several entries; their conditions need not be identical. Equal entries are not always repeated. Values without a mark were called inactive. Inconclusive results are not listed. Entries that show only a call come without a potency. Calls of active or inactive are those of the source. Calls follow the shape of the dose curve; as a rule, active = well fitted curve in the direction sought with a large enough effect in the repeat runs; inconclusive = weak or mixed curves; inactive = no such curve, though single readings can be large; an effect the other way counts as inactive or inconclusive.
# Columns and labels:
# [1] = Human pregnane X receptor (PXR) small molecule agonists, qHTS cell viability counter screen (AID 1346977); also: nearly all actives have a fitted effect of over 50% in size
# Outline: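 Cytotoxicity counter screen run in the same wells as the PXR luciferase assay, using PXR-Luc HepG2 cells in charcoal-stripped serum medium. Viability: CellTiter-Fluor fluorescence after 24hr compound treatment.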
# [2] = Caspase-3/7 induction in HepG2 cells by small molecules, qHTS assay (AID 1346978); also: nearly all actives have a fitted effect of over 15% in size
# Outline: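 Wild-type HepG2 cells, 2,000/well, settled 5 hr at 37 C and 5% CO2, then compound-treated for 17 hr; caspase-3/7 activity read by luminescent Caspase-Glo 3/7 after 30 min at room temperature.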
# [3] = Caspase-3/7 induction in CHO-K1 cells by small molecules, qHTS cell viability counter screen (AID 1346979); also: nearly all actives have a fitted effect of over 35% in size
# Outline: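 Cytotoxicity counter screen run in parallel with the caspase-3/7 assay: CHO-K1 cells, 16hr compound treatment at 37C, then CellTiter-Fluor for 1hr before fluorescence reading.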
# [4] = Caspase-3/7 induction in CHO-K1 cells by small molecules, qHTS assay (AID 1346980); also: nearly all actives have a fitted effect of over 15% in size
# Outline: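 Wild-type CHO-K1 cells exposed to compounds for 17hr at 37 C, 5% CO2. Caspase-3/7 activity then measured by Caspase-Glo 3/7 luminescence after 30min at room temperature.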
# [5] = Caspase-3/7 induction in HepG2 cells by small molecules, qHTS cell viability counter screen (AID 1346981); also: series mostly up to about 92 µM; nearly all actives have a fitted effect of over 30% in size
# Outline: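 Wild-type HepG2 cells, 2,000/well, settled 5 hr at 37 C, 5% CO2 before compound addition. Viability read by CellTiter-Fluor fluorescence, reagent added after 16 hr compound exposure, then 1 hr at 37C, in the same wells as the caspase read.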
# [6] = target: Nuclear receptor subfamily 1 group I member 2 (Homo sapiens) (UniProt O75469); test: Human pregnane X receptor (PXR) small molecule agonists, qHTS assay (AID 1346982); also: nearly all actives have a fitted effect of over 35% in size; also: potency is read from the fitted curve at half-maximal effect
# Outline: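 PXR-Luc HepG2 reporter cells (CYP3A4-driven luciferase) in 5% charcoal-stripped FBS medium, plated 5 h before compound addition, then treated 24 h at 37C. Luciferase read by ONE-Glo luminescence after 30 min at room temperature.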
# [7] = target: Cytochrome P450 2D6 (Homo sapiens) (UniProt P10635); test: Cytochrome P450 Family 2 Subfamily D Member 6 (CYP2D6) small molecule antagonists: luciferase reporter qHTS assay (AID 1671196); also: nearly all actives have a fitted effect of over 50% in size; also: potency is read from the fitted curve at half-maximal effect; as to activity change, negative = inhibition: series mostly up to about 120 µM
# Outline: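 Cell-free P450-Glo system: CYP2D6 with proluciferin substrate was pre-incubated with compound for 10 min, then reacted with NADPH regeneration for 1 h at room temperature. Luciferin product was detected after 20 min, and data were reported as relative luminescence units.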
# [8] = target: Cytochrome P450 2C19 (Homo sapiens) (UniProt P33261); test: Cytochrome P450 Family 2 Subfamily C Member 19 (CYP2C19) small molecule antagonists: luciferase reporter qHTS assay (AID 1671197); also: nearly all actives have a fitted effect of over 65% in size; also: potency is read from the fitted curve at half-maximal effect; as to activity change, negative = inhibition: series mostly up to about 120 µM
# Outline: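 Quantitative high-throughput screen of the Tox21 library using CYP2C19 with proluciferin substrate. Reaction: NADPH regeneration, 37C, 1 h, after 10 min compound preincubation at room temperature. Readout: luminescence.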
# [9] = target: Cytochrome P450 2C9 (Homo sapiens) (UniProt P11712); test: Cytochrome P450 Family 2 Subfamily C Member 9 (CYP2C9) small molecule antagonists: luciferase reporter qHTS assay (AID 1671198); also: nearly all actives have a fitted effect of over 50% in size; also: potency is read from the fitted curve at half-maximal effect; as to activity change, negative = inhibition: series mostly up to about 120 µM
# Outline: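 P450-Glo proluciferin substrate with CYP2C9 enzyme; 10 min RT preincubation, then NADPH regeneration 1 h at 37C; luciferin detection reagent 20 min RT, luminescence in relative luminescence units.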
# [10] = target: Cytochrome P450 1A2 (Homo sapiens) (UniProt P05177); test: Cytochrome P450 Family 1 Subfamily A Member 2 (CYP1A2) small molecule antagonists: luciferase reporter qHTS assay (AID 1671199); also: nearly all actives have a fitted effect of over 50% in size; also: potency is read from the fitted curve at half-maximal effect; as to activity change, negative = inhibition: series mostly up to about 120 µM
# Outline: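 P450-Glo CYP1A2 enzyme–proluciferin substrate mix with compound 10 min at room temperature, then NADPH regeneration 1 h at room temperature. Luciferin detection reagent added, luminescence read after 20 min; furafylline positive control.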
# [11] = target: Voltage-gated inwardly rectifying potassium channel KCNH2 (Homo sapiens) (UniProt Q12809); test: Human Ether-a-go-go-Related Gene (hERG) channel small molecule antagonists: fluorescence cell-based qHTS assay (AID 1671200)
# Outline: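 Fluorescence at 540 nm emission (480 nm excitation) was recorded kinetically for 2 min at 1-second intervals once the thallium-containing stimulus reached cells previously loaded with FluxOR II dye.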
# [12] = target: Cytochrome P450 3A4 (Homo sapiens) (UniProt P08684); test: Cytochrome P450 Family 3 Subfamily A Member 4 (CYP3A4) small molecule antagonists: luciferase reporter qHTS assay (AID 1671201); also: nearly all actives have a fitted effect of over 50% in size; also: potency is read from the fitted curve at half-maximal effect; as to activity change, negative = inhibition: series mostly up to about 120 µM
# Outline: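 qHTS, 1536-well. CYP3A4 + proluciferin substrate, cpd 10 min RT → NADPH regen 1 h RT → detection reagent 20 min → luminescence (RLU). Ketoconazole positive control.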
# [13] = target: Nuclear receptor subfamily 1 group I member 2 (Rattus norvegicus) (UniProt Q9R1A7); test: Rat pregnane X receptor (rPXR) activation by small molecules, qHTS assay (AID 1346983); details: rPXR luciferase reporter cells, One-Glo luminescence, 24 h; max activation: stronger effect = higher value; also: nearly all actives have a fitted effect of over 20% in size
# Outline: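 Cell-based rPXR activation assay: rPXR cells, 2,000 per well, rested 5hr at 37 C, then exposed to compounds in DMSO for 24 hr at 37 C. Luciferase activity read by One-Glo luminescence after 30 min at room temperature.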
# [14] = target: Nuclear receptor subfamily 1 group I member 2 (Homo sapiens) (UniProt O75469); test: CYP3A4 induction through human pregnane X receptor (PXR) by small molecules, qHTS assay (AID 1346984); also: nearly all actives have a fitted effect of over 40% in size
# Outline: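 DPX-2 HepG2 cells carrying a PXR response element and CYP3A4-promoter luciferase construct, treated with compounds 24 hr at 37C. Then P450-Glo CYP3A4 Luciferin-IPA substrate (3uM final) for 3 hr at 37C, One-Glo added, luminescence read.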
# [15] = target: Nuclear receptor subfamily 1 group I member 2 (Homo sapiens) (UniProt O75469); test: Human pregnane X receptor (PXR) activation by small molecules, qHTS assay (AID 1346985); also: nearly all actives have a fitted effect of over 40% in size
# Outline: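 DPX-2 cells (HepG2 co-transfected with a PXR response element and a CYP3A4-promoter luciferase construct) were seeded at 2,000 per well, rested 5 hr at 37C, then exposed to DMSO-dissolved compounds for 24 hr. Activation was read as luciferase luminescence.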
# Sequence of Cytochrome P450 3A4 (Homo sapiens) (P08684 whole entry, looked up): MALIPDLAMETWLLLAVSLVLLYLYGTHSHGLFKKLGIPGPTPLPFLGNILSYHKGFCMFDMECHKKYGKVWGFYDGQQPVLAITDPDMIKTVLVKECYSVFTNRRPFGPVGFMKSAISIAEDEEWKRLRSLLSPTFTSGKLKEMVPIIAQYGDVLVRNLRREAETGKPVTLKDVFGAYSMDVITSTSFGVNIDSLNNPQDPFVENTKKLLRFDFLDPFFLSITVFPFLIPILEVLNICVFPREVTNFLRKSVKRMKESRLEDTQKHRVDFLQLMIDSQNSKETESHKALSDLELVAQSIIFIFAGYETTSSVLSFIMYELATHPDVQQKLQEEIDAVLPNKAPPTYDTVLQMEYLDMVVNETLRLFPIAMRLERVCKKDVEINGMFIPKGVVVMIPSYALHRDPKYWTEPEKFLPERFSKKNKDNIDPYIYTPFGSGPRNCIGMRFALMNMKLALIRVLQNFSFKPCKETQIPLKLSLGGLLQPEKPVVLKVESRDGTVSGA
# Sequence of Nuclear receptor subfamily 1 group I member 2 (Rattus norvegicus) (Q9R1A7 whole entry, looked up): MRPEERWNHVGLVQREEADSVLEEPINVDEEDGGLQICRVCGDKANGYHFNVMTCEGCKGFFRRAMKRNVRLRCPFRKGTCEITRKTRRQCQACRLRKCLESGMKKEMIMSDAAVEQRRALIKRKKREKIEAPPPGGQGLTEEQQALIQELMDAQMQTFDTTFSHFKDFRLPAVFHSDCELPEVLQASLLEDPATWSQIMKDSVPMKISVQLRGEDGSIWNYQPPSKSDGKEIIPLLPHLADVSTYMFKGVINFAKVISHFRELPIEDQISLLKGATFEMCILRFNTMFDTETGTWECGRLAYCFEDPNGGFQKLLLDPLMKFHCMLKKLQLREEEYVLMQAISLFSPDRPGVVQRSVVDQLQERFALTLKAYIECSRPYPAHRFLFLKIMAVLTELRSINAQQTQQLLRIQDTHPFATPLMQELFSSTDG
# Sequence of Voltage-gated inwardly rectifying potassium channel KCNH2 (Homo sapiens) (Q12809 whole entry, looked up): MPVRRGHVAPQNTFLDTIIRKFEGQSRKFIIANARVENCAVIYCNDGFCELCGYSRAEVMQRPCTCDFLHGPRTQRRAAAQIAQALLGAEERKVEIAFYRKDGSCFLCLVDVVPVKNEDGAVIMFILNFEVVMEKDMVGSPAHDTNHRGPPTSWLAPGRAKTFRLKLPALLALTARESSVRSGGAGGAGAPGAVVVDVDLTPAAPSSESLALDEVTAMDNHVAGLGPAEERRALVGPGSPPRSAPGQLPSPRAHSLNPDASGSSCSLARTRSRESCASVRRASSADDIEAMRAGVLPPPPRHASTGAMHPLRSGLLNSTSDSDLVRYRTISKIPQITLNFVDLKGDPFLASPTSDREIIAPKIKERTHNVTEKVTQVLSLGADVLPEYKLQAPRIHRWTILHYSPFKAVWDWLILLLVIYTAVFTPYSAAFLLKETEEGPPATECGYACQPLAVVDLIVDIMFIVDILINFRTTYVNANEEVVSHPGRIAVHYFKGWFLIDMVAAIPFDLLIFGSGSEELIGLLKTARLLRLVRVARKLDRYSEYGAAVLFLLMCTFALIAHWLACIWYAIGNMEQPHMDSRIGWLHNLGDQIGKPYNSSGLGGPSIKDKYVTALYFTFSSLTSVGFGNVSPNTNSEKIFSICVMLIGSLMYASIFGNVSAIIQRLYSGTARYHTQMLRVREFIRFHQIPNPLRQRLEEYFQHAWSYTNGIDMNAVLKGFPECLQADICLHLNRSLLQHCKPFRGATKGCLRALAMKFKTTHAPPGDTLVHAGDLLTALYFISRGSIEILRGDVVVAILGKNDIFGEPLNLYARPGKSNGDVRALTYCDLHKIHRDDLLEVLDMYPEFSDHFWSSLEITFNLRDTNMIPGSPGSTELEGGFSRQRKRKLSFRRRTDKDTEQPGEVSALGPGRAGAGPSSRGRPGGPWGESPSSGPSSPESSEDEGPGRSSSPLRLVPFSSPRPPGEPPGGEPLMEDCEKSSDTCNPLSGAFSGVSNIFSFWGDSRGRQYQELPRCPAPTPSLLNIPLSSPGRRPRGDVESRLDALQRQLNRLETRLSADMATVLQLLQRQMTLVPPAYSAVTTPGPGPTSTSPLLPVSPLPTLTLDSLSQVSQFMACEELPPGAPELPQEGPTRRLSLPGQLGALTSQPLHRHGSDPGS
# Sequence of Nuclear receptor subfamily 1 group I member 2 (Homo sapiens) (O75469 whole entry, looked up): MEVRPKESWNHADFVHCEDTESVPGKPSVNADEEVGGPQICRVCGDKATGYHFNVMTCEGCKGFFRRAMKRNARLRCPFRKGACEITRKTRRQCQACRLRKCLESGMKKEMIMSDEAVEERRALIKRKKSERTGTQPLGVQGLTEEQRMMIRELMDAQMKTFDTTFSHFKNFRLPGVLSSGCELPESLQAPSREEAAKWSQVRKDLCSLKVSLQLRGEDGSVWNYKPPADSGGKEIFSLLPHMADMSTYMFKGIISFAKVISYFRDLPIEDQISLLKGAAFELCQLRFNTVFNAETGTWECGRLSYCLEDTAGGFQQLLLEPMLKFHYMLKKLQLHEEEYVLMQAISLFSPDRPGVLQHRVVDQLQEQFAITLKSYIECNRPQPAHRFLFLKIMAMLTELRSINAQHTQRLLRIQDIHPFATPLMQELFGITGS
# Sequence of Cytochrome P450 2C9 (Homo sapiens) (P11712 whole entry, looked up): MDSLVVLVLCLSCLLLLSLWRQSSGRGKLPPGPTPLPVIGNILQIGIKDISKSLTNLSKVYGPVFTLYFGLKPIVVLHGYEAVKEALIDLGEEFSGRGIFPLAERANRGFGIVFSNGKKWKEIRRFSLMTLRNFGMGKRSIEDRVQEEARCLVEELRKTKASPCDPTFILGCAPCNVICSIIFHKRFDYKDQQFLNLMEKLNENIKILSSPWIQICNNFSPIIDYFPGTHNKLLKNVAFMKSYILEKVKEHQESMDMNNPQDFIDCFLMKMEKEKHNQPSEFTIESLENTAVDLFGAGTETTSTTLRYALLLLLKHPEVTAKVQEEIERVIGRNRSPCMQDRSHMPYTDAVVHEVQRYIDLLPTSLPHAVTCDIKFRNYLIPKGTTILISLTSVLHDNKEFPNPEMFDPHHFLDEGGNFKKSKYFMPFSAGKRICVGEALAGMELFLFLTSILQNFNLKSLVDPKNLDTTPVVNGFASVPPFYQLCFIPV
# Sequence of Cytochrome P450 2D6 (Homo sapiens) (P10635 whole entry, looked up): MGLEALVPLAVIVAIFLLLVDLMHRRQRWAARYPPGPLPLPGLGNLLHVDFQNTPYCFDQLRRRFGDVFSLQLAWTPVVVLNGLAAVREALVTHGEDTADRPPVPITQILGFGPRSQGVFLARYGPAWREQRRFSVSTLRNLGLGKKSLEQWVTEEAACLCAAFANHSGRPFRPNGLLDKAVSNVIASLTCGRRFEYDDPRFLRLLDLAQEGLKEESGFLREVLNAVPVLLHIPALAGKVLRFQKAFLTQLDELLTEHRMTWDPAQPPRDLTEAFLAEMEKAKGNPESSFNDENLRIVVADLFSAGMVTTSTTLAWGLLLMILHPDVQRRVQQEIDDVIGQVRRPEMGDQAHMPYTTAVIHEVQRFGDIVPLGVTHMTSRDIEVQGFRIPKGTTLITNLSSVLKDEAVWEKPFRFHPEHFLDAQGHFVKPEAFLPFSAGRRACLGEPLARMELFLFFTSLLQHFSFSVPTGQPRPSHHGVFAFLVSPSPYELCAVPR
# Sequence of Cytochrome P450 2C19 (Homo sapiens) (P33261 whole entry, looked up): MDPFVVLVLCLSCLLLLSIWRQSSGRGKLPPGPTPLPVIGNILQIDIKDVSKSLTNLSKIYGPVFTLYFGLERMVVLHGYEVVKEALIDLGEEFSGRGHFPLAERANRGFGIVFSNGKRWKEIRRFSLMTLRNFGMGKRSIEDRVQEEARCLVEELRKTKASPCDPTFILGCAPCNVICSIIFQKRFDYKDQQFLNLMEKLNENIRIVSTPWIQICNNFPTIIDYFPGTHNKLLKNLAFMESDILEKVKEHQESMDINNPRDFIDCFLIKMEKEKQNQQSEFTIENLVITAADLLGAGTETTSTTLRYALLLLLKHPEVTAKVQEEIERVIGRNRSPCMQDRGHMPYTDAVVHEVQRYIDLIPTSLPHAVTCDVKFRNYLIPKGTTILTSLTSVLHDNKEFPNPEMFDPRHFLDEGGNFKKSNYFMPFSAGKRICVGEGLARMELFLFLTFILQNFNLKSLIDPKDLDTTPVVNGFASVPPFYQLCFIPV
# Sequence of Cytochrome P450 1A2 (Homo sapiens) (P05177 whole entry, looked up): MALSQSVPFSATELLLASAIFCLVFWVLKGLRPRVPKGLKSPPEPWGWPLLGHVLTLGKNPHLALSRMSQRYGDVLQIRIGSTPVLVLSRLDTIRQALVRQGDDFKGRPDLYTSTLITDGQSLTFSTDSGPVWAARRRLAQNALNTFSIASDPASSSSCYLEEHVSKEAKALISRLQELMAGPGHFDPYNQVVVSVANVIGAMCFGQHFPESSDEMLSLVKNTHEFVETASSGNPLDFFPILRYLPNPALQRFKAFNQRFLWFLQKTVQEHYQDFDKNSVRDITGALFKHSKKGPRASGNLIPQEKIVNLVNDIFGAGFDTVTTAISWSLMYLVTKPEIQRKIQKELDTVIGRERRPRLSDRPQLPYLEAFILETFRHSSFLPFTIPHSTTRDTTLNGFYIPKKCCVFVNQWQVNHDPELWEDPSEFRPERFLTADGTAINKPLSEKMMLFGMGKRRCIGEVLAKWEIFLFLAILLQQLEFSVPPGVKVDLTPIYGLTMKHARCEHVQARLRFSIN
smiles,measurement,setting,value
CC(=O)OCC(C)C,Potency,[1],inactive
same,Potency,[2],inactive
same,Potency,[3],inactive
same,outcome,[4],inactive
same,Potency,[5],inactive
same,Potency,[6],inactive
same,Potency,[7],inactive
same,Potency,[8],inactive
same,Potency,[9],inactive
same,Potency,[10],inactive
same,Potency,[11],inactive
same,Potency,[12],inactive
CSCC[C@H](NC(=O)[C@H](Cc1c[nH]c2ccccc12)NC(=O)CCNC(=O)OC(C)(C)C)C(=O)N[C@@H](CC(=O)O)C(=O)N[C@@H](Cc1ccccc1)C(N)=O,Potency,[1],inactive
same,Potency,[2],inactive
same,Potency,[3],inactive
same,outcome,[4],inactive
same,Potency,[5],inactive
same,Potency,[6],inactive
same,Potency,[7],inactive
same,Potency,[8],inactive
same,Potency,[9],inactive
same,Potency,[10],inactive
same,Potency,[11],inactive
CC[C@H]1OC(=O)[C@H](C)[C@@H](O[C@H]2C[C@@](C)(OC)[C@@H](O)[C@H](C)O2)[C@H](C)[C@@H](O[C@@H]2O[C@H](C)C[C@H](N(C)C)[C@H]2O)[C@](C)(O)C[C@@H](C)C(=O)[C@H](C)[C@@H](O)[C@]1(C)O,Potency,[1],inactive
same,Potency,[2],inactive
same,Potency,[3],inactive
same,outcome,[4],inactive
same,Potency,[5],inactive
same,Potency,[6],inactive
same,max activation,[13],-0.703% and -0.253%
same,Potency,[14],inactive
same,Potency,[15],inactive
same,Potency,[7],inactive
same,Potency,[8],inactive
same,Potency,[10],inactive
same,Potency,[12],3.45 µM (active)
COC(=O)CC(C(C)=O)C(=O)OC (stereo unspecified),Potency,[1],inactive
same,Potency,[2],inactive
same,Potency,[3],inactive
same,outcome,[4],inactive
same,Potency,[5],inactive
same,Potency,[6],inactive
same,Potency,[8],inactive
same,Potency,[9],44.8 µM (active)
same,Potency,[11],inactive
same,Potency,[12],inactive
CC(C)(C)NCC(O)COc1cccc2c1C[C@H](O)[C@H](O)C2 (stereo partly specified),Potency,[1],inactive
same,Potency,[2],inactive
same,Potency,[3],inactive
same,outcome,[4],inactive
same,Potency,[5],inactive
same,max activation,[13],-1.94%
same,Potency,[14],inactive
same,Potency,[15],inactive
same,Potency,[7],inactive
same,Potency,[11],inactive
same,Potency,[12],inactive
CCNc1nc(N)nc(Cl)n1,Potency,[1],inactive
same,Potency,[2],inactive
same,Potency,[3],inactive
same,outcome,[4],inactive
same,Potency,[5],inactive
same,Potency,[6],inactive
same,Potency,[9],inactive
same,Potency,[10],31.7 µM (active)
same,Potency,[11],inactive
same,Potency,[12],inactive
CCCCCCOC(=O)CCCCC,Potency,[1],inactive
same,Potency,[2],inactive
same,Potency,[3],inactive
same,outcome,[4],inactive
same,Potency,[5],inactive
same,Potency,[6],inactive
same,Potency,[8],inactive
same,Potency,[9],inactive
same,Potency,[11],inactive
C[C@H](CS)C(=O)N1CCC[C@H]1C(=O)O,Potency,[1],inactive
same,Potency,[2],inactive
same,Potency,[3],inactive
same,outcome,[4],inactive
same,Potency,[5],inactive
same,max activation,[13],0.201%
same,Potency,[8],21.9 µM (active)
same,Potency,[10],inactive
same,Potency,[11],inactive
same,Potency,[12],inactive
c1ccc(CCCc2ccncc2)cc1,Potency,[1],inactive
same,Potency,[2],inactive
same,Potency,[3],inactive
same,outcome,[4],inactive
same,Potency,[5],inactive
same,Potency,[7],4.48 µM (active)
same,Potency,[8],0.633 µM (active)
same,Potency,[9],2 µM (active)
same,Potency,[10],1.42 µM (active)
same,Potency,[11],inactive
same,Potency,[12],0.448 µM (active)
CCCCCCCCCCCCCCN(C)C,"activity change, negative = cytotoxicity",[1],0.682% [at 19 µM]
same,caspase activation,[2],1.09% [at 19 µM]
same,"activity change, negative = cytotoxicity",[3],2.75% [at 19 µM]
same,caspase-3/7 activation,[4],-1.58% [at 19 µM]
same,"activity change, negative = cytotoxicity",[5],-7.71% [at 19 µM]
same,activation,[6],8.78% [at 19 µM]
same,"activity change, negative = inhibition",[9],-16.9% [at 23.6 µM]
same,"activity change, negative = inhibition",[11],-0.651% [at 15.8 µM]
same,"activity change, negative = inhibition",[12],-11.1% [at 23.6 µM]
[Cl][Nd]([Cl])[Cl],Potency,[1],inactive
same,Potency,[2],inactive
same,Potency,[3],inactive
same,outcome,[4],inactive
same,Potency,[5],inactive
same,Potency,[6],inactive
same,Potency,[8],inactive
same,Potency,[10],inactive
same,Potency,[11],inactive
same,Potency,[12],inactive
CC(C)(C)C(O)/C=C/c1ccc2c(c1)OCO2 (stereo unspecified),Potency,[1],inactive
same,Potency,[2],inactive
same,Potency,[3],inactive
same,outcome,[4],inactive
same,Potency,[5],inactive
same,Potency,[7],27.5 µM (active)
same,Potency,[8],3.89 µM (active)
same,Potency,[9],3.89 µM (active)
same,Potency,[10],5.75 µM (active)
same,Potency,[11],inactive
COC(C)(C)OC,Potency,[1],inactive
same,Potency,[2],inactive
same,Potency,[3],inactive
same,outcome,[4],inactive
same,Potency,[5],inactive
same,Potency,[6],inactive
same,Potency,[9],inactive
same,Potency,[11],inactive
CCCCCCCC/C=C/C(=O)O,Potency,[1],inactive
same,Potency,[2],inactive
same,Potency,[3],inactive
same,outcome,[4],inactive
same,Potency,[5],inactive
same,Potency,[6],inactive
same,Potency,[8],inactive
same,Potency,[9],inactive
same,Potency,[11],inactive
same,Potency,[12],inactive
C=CCOC(=O)COCCC(C)C,Potency,[1],inactive
same,Potency,[2],inactive
same,Potency,[3],inactive
same,outcome,[4],inactive
same,Potency,[5],inactive
same,Potency,[6],inactive
same,Potency,[9],inactive
same,Potency,[10],inactive
same,Potency,[11],inactive
O=C(O)CCC(=O)c1ccc(-c2ccccc2)cc1,Potency,[1],inactive
same,Potency,[2],inactive
same,Potency,[3],inactive
same,outcome,[4],inactive
same,Potency,[5],inactive
same,max activation,[13],11.9%
same,Potency,[14],inactive
same,Potency,[15],inactive
same,Potency,[7],inactive
same,Potency,[9],inactive
same,Potency,[10],inactive
same,Potency,[11],inactive
CC(C(=O)O)c1ccc(C(=O)c2cccs2)cc1 (stereo unspecified),Potency,[1],inactive
same,Potency,[2],inactive
same,Potency,[3],inactive
same,outcome,[4],inactive
same,Potency,[5],inactive
same,max activation,[13],-2.97%
same,Potency,[7],inactive
same,Potency,[9],7.76 µM (active)
same,Potency,[11],inactive
CC(CN(CCN(CC(C)OCCO)CC(C)OCCO)CC(C)OCCO)OCCO (stereo unspecified),Potency,[1],inactive
same,Potency,[2],inactive
same,Potency,[3],inactive
same,outcome,[4],inactive
same,Potency,[5],inactive
same,Potency,[6],3.31 µM (active)
same,Potency,[8],86.1 µM (active)
same,Potency,[10],inactive
same,Potency,[11],inactive
Cc1ccccc1S(N)(=O)=O,Potency,[1],inactive
same,Potency,[2],inactive
same,Potency,[3],inactive
same,outcome,[4],inactive
same,Potency,[5],inactive
same,Potency,[6],inactive
same,Potency,[8],inactive
same,Potency,[9],inactive
same,Potency,[11],inactive
same,Potency,[12],inactive
CCCCC(CC)COS(=O)(=O)O (stereo unspecified),Potency,[1],inactive
same,Potency,[2],inactive
same,Potency,[3],inactive
same,outcome,[4],inactive
same,Potency,[5],inactive
same,max activation,[13],-1.14%
same,Potency,[14],inactive
same,Potency,[15],inactive
same,Potency,[8],inactive
same,Potency,[10],inactive
same,Potency,[11],inactive
same,Potency,[12],inactive
O=CNNC=O,Potency,[1],inactive
same,Potency,[2],inactive
same,Potency,[3],inactive
same,outcome,[4],inactive
same,Potency,[5],inactive
same,Potency,[6],inactive
same,Potency,[8],inactive
same,Potency,[9],inactive
same,Potency,[10],inactive
same,Potency,[11],inactive
same,Potency,[12],inactive
